From PubChem
15-hLO-2 inh: qHTS Assay for Inhibitors of 15-hLO-2 (15-human lipoxygenase 2). Polyunsaturated fatty acid lipoxygenase ALOX15B (Homo sapiens), O15296. purified 15hLO-2, xylenol orange hydroperoxide absorbance. Potency, µM (doses to about 57.1 µM), usual class: inhibitors. 110,000 tested, 0.56% active; note: nearly all actives have a fitted effect of over 60% in size
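Read-out: hydroperoxide product oxidises ferrous iron, measured as xylenol orange complex via the 573-to-405 nm absorbance ratio after 30 min. Reaction: 50 nM enzyme, 15 min compound preincubation, 45 uM arachidonic acid, 90 min RT, Hepes pH 7.5 with Triton X-100.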
15-hLO inh: qHTS Assay for Inhibitors of 15-hLO (15-human lipoxygenase) | 74,000 tested, 1.4% active | purified 15hLO-1, xylenol orange hydroperoxide absorbance | Potency, µM (doses to about 57.1 µM), hits mostly inhibitors | Polyunsaturated fatty acid lipoxygenase ALOX15 (Homo sapiens), P16050; note: nearly all actives have a fitted effect of over 55% in size
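Quantitative HTS in 25 mM Hepes pH 7.5 containing 0.01% Triton X-100: human 15hLO-1 at 40 nM, arachidonic acid at 50 uM, 6 min turnover. Product quantified via ferrous oxidation/xylenol orange, 573:405 nm absorbance ratio.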
Hsp90 Hop PPI: qHTS Assay for Disrupters of an Hsp90 Co-Chaperone Interaction; Potency, µM (doses to about 57 µM); 71,000 tested, 0.44% active; AID 595, 2007; Hsp90 C-terminal peptide / TPR2A (Hop) interaction, human; AlphaScreen TPR2A-His6 binding biotin-Hsp90 C-terminal peptide; active = well fitted curve in either direction with a large enough effect; inconclusive = small, poorly fitted or top-dose-only effect, or another doubt
Caspase-7 inhib: qHTS Assay for Allosteric/Competitive Inhibitors of Caspase-7. recombinant caspase-7, Ac-DEVD-AFC fluorescence rate. 75,000 tested, 0.02% active. P55210. Potency, µM (highest dose often 57.5 µM), actives largely listed as inhibitors; active = well fitted inhibition curve with a large enough effect in the main read-out, with a control signal flat, not every such curve was filed as active; inconclusive = small, poorly fitted or top-dose-only effect, or a change in a side signal
Tau filament bind: qHTS Assay for Tau Filament Binding. 71,000 tested, 2% active. recombinant tau filaments, thioflavin S fluorescence, 15 h; filaments grown with octadecylsulfate alongside compound. Potency, µM (series often up to 57.1 µM). AID 596, 2007. Microtubule-associated protein tau (Homo sapiens), P10636;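 note: actives lower thioflavin S fluorescence by blocking filaments or displacing dye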
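Read-out: ThS fluorescence, 450 nm excitation/510 nm emission; lower signal marks blocked filament formation or displaced dye. Tau at 1 uM with 30 uM ODS, 10 uM ThS, 5 mM DTT, 100 mM NaCl, 10 mM HEPES pH 7.4; 15 h, 37 C.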
Casp1 inh: qHTS Assay for Allosteric/Competitive Inhibitors of Caspase-1; Caspase-1 enzyme, Ac-WEHD-AFC fluorogenic rate; P29466; 75,000 tested, 0.03% active; Potency, µM (titrated, usually from 57.5 µM), hits mostly inhibitors
Hits are given with their value; . = inactive; ? = inconclusive; / = no result shown; [ ] = another dose, or the depositor's remark. This is a sample that favours compounds with a hit; in the whole collection about 2.4% have one here. Unless noted, calls come from the whole dose curve; as a rule, active = well fitted curve in the direction sought with a large enough effect; inconclusive = small, poorly fitted or top-dose-only effect, or another doubt; inactive = no such curve, though single readings can be large; an effect the other way counts as inactive or inconclusive.

SMILES | 15-hLO-2 inh | 15-hLO inh | Hsp90 Hop PPI | Caspase-7 inhib | Tau filament bind | Casp1 inh
COc1ccc(-n2c(Cc3cccn3C)nnc2SCC(=O)N2CCCC2)cc1 | / | . | . | . | . | .
C/C(=C\COc1cc(=O)[nH]c2ccccc12)CC[C@@H](O)C(C)(C)O | / | / | . | / | 40µM | /
N#Cc1c(-c2ccco2)c2c([nH]c1=S)CCCC2 | . | 16µM | . | . | 32µM | ?
COc1cc(OC)c(C2N(c3ccc(Cl)c(Cl)c3)C(=O)C3CCCN32)cc1OC (stereo not drawn) | . | . | . | . | . | .
Cc1ccc2[nH]c3c(c2c1)CCc1cn[nH]c1-3 | . | . | . | . | 7.9µM | .
Cc1ccc(S(=O)(=O)Nn2c(C)ccc2C)cc1 | ? | 20µM | . | . | ? | .
COc1cccc(Cn2c(=O)c(-c3cccc(C#N)c3)nc3cnc(N4CCN(C)CC4)nc32)c1 | . | . | . | ? | 3.2µM | /
COc1ccc(Oc2ncc3nc(-c4cccc(C#N)c4)c(=O)n(Cc4cccc(OC)c4)c3n2)cc1 | . | . | . | . | 10µM | ?
Cc1ccc(-c2cc(C(F)(F)F)n3ncc(C(=O)N4CCN(C)CC4)c3n2)cc1 | . | .[11.4 µM] | .[11 µM] | . | 3.98µM | .
Cc1ccc(C(=O)Nc2ccc3c(c2)OCO3)o1 | . | . | . | . | 20µM | .
Cc1ccccc1Nc1nnc(SCc2cc([N+](=O)[O-])cc3c2OCOC3)s1 | . | / | / | / | / | /
CCOC(=O)c1cnc2cc(-c3ccc(C)cc3)nn2c1-c1ccccc1 | . | / | / | / | / | /
O=C1Cc2ccccc2C(=O)N1CCc1ccccc1 | . | . | . | 6.3µM | . | 5µM
Cc1ccccc1NC(=O)CN1C(=O)S/C(=C\c2cccn2-c2cccc(C(=O)O)c2)C1=O | 25µM | / | / | / | / | /
Oc1ccc(N2CCN(C(c3cccnc3)c3nnnn3Cc3ccccc3)CC2)cc1 (stereo not drawn) | .[2.29 µM] | 13µM | . | . | . | .
COc1ncc2nc(CCc3ccccc3)c(=O)n(-c3ccccc3)c2n1 | . | . | . | . | . | .
CCCN1C(=O)c2cc(C(=O)NCc3cccs3)ccc2C1O (stereo not drawn) | . | . | .[2.3 µM] | . | . | .
CC(=O)C1=C(C)NC(SCC(=O)c2ccc(Cl)c(Cl)c2)=C(C#N)C1c1ccco1 (stereo not drawn) | . | 13µM | . | ? | 1µM | /
COc1ccccc1CNc1ccnc(-c2cccc(C#N)c2)n1 | . | . | . | . | . | .
COc1cccc(NC(=O)CSc2nc3c(c(-c4ccco4)c2C#N)CCCC3)c1 | . | . | . | . | ? | .
c1ccc(-c2cc(-c3nc(-c4cccnc4)no3)c3ccccc3n2)cc1 | . | . | . | . | 4µM | .
N=C1[C@@H](O)[C@]2(I)c3ccccc3N3C(=N)[C@H](O)[C@@H]4c5ccccc5N1[C@@H]4[C@@H]32 | ? | ? | .[11 µM] | .[11.5 µM] | 1µM | .[11.5 µM]
COCCCNC(=O)Cn1cc2c(n1)CCCCC2 | . | . | . | . | . | .
CC(C)(C)c1ccccc1OCC(=O)Nc1ncn[nH]1 | . | . | . | . | . | .
C=CC(C1=CC(=O)C(OC)=CC1=O)c1ccccc1 (stereo not drawn) | 20µM | 3.2µM | / | . | / | .
SMILES | 15-hLO-2 inh | 15-hLO inh | Hsp90 Hop PPI | Caspase-7 inhib | Tau filament bind | Casp1 inh
CCN(CC)c1ccc(NC(=O)c2nc3nc(C)cc(C(F)F)n3n2)cc1 | . | . | . | . | 15.8µM | .
COc1ccc(C(=O)CN2C(=O)C(C)(C)Oc3ccc(C(=O)N4CCCCCC4)cc32)cc1 | . | . | . | . | . | .
O=C(Nc1ccc2c(c1)OCO2)c1ccc(CN2CCOCC2)cc1 | .[2.29 µM] | . | . | . | 15.8µM | .
CCN(CC)c1nc(N(CC)CC)[nH]c(=O)n1 | / | 13µM | . | . | . | .
Cc1noc(C)c1-c1nccc(NCc2ccccc2)n1 | ? | 15.8µM | . | . | . | .
COc1cc(OC)c(C2N(c3ccc(Cl)cc3)C(=O)C3CCCN32)cc1OC (stereo not drawn) | . | . | . | . | 20µM | .
N#CC1=C2SCN(c3ccccc3)CN2C(=O)CC1c1cccs1 (stereo not drawn) | 12.6µM | 3.98µM | . | . | . | .
Cn1nc(SCC(=O)O)sc1=S | . | . | . | . | . | .
COc1ccc(Br)cc1CNc1ccc(O)cc1 | .[2.29 µM] | ? | ? | . | 32µM | ?
CC1CCC/C(=N\NC(=O)COc2ccc(Cl)cc2Cl)C1 (stereo not drawn) | . | / | / | / | / | /
Nc1nc(SCC(=O)N2CCc3ccccc3C2)[nH]c(=O)c1-c1ccccc1 | . | . | . | . | . | .
COc1ccc(N2C(=O)c3ccc(NC(C)=O)cc3C2=O)cc1 | . | . | . | . | . | .
CCC1=NN(C(=O)CCc2ccccc2)C(O)(C(F)(F)F)C1 (stereo not drawn) | . | / | / | / | / | /
Cc1c(S(=O)(=O)N2CCN(C(=O)c3ccco3)CC2)c(=O)n(C)c(=O)n1C | . | . | ? | . | . | .
C=CCSc1nnc2c(n1)OC(c1cccnc1)Nc1ccccc1-2 (stereo not drawn) | . | ? | . | . | . | .
N#Cc1cc2sc3nnc(-c4ccncc4)n3c2cc1C#N | . | . | . | . | 7.9µM | .
N#CC1=C2SCN(c3ccccc3)CN2C(=O)CC1c1ccccc1Cl (stereo not drawn) | 7.94µM | ? | .[2.3 µM] | . | . | .
CN1CCN(c2ncnc3ccc(-c4ccoc4)cc23)CC1 | . | . | . | . | . | .
NC(=O)c1sc(=S)n(-c2ccc(Br)cc2)c1N | . | 10µM | ? | . | . | .
O=c1c(Cl)c(N2CCCCC2)cnn1-c1nc2ccccc2[nH]1 | . | / | / | / | / | /
CC(=O)C1=C(C)NC(SCC(=O)c2cc(Cl)ccc2Cl)=C(C#N)C1c1ccco1 (stereo not drawn) | . | 4µM | . | ? | . | /
Cc1ccc(C(=O)Nc2ccc(N3CCOCC3)cc2)cc1 | . | . | . | . | . | .
CC(C)(C)c1cc(C(c2cccnc2)N2CCN(CCO)CC2)cc(C(C)(C)C)c1O (stereo not drawn) | . | ? | . | . | . | .
O=C(Nc1ccc2oc(-c3cccnc3)nc2c1)c1cc2ccccc2o1 | . | . | . | . | . | .
CCNc1ncc2nc(-c3ccccc3)c(=O)n(-c3ccc(OC)cc3)c2n1 | . | . | 4µM | ? | . | /
Cc1cnc(CNc2ccnc(-c3c(C)noc3C)n2)cn1 | . | . | . | . | . | .
CN(C)c1ccc(C=Nc2ccc(N(C)C)cc2)cc1 | / | ? | / | . | / | .
CSc1cccc(NC(=O)COc2cccc3ccccc23)c1 | . | / | / | / | / | /
